Laboratory results published in PubChem BioAssay AID1159580 (chemical genetic matrix, 2015).
About 2,000 (36%) of roughly 5,500 compounds were called active. About 18% were inconclusive and are not listed. No stated cut-off is given here; in the data, active means normalized growth mostly below about 0.91 (no sharp cut-off); inconclusive means no clear call, values can overlap the other calls; inactive means mostly above about 0.92. Some of the results follow.

Experiment: chemical genetic growth profiling, strain panel (AID 1159580);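 further: tested at 20 µM; growth read once vehicle control cultures reached saturation at 30 °C; 1 = growth at the plate median or of vehicle wells; lower values mean less growth of the strain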
Conditions: growth OD

Measured: normalized growth

COc1cc(N)c(Cl)cc1C(=O)NC1CCN(Cc2ccccc2)CC1
inactive: S. cerevisiae deletion strains, locus YJR043C, strain POL32, hits give low values 0.985 | S. cerevisiae deletion strains, locus YJR075W, strain HOC1, hits give low values 0.978 | S. cerevisiae deletion strains, locus YKL009W, strain mrt4, hits give low values 0.993 | S. cerevisiae deletion strains, locus YKL068W, hits give low values 0.974 | S. cerevisiae deletion strains, locus YKL085W, strain MDH1 (second series), hits give low values 0.995 | S. cerevisiae deletion strains, locus YKL085W, strain MDH1, hits give low values 0.995 | S. cerevisiae deletion strains, locus YKL160W, strain elf1, hits give low values 0.991 | S. cerevisiae deletion strains, locus YKL190W, strain CNB1, hits give low values 0.992 | S. cerevisiae deletion strains, locus YKR001C, strain vps1, hits give low values 1 | S. cerevisiae deletion strains, locus YKR026C, strain gcn3, hits give low values 0.988 | S. cerevisiae deletion strains, locus YKR091W, strain srl3, hits give low values 0.993 | S. cerevisiae deletion strains, locus YLL001W, strain dnm1, hits give low values 0.99 | S. cerevisiae deletion strains, locus YLL026W, hits give low values 0.997 | S. cerevisiae deletion strains, locus YLL041C, strain sdh2, hits give low values 0.996 | S. cerevisiae deletion strains, locus YLR027C, strain aat2, hits give low values 1 | S. cerevisiae deletion strains, locus YLR039C, strain RIC1, hits give low values 0.997 | S. cerevisiae deletion strains, locus YLR058C, strain SHM2, hits give low values 0.988 | S. cerevisiae deletion strains, locus YLR102C, strain apc9, hits give low values 0.994 | S. cerevisiae deletion strains, locus YLR221C, strain rsa3, hits give low values 0.996 | S. cerevisiae deletion strains, locus YLR258W, strain gsy2, hits give low values 0.994 | S. cerevisiae deletion strains, locus YLR262C, strain YPT6 (second series), hits give low values 1.01 | S. cerevisiae deletion strains, locus YLR262C, strain YPT6, hits give low values 0.969 | S. cerevisiae deletion strains, locus YLR268W, strain sec22, hits give low values 0.935 | S. cerevisiae deletion strains, locus YLR320W, strain mms22, hits give low values 1.01 | S. cerevisiae deletion strains, locus YLR330W, strain CHS5, hits give low values 0.993 | S. cerevisiae deletion strains, locus YLR342W, strain FKS1 (second series), hits give low values 1.05 | S. cerevisiae deletion strains, locus YLR342W, strain FKS1, hits give low values 0.999 | S. cerevisiae deletion strains, locus YLR357W, strain rsc2, hits give low values 1.02 | S. cerevisiae deletion strains, locus YLR370C, strain arc18, hits give low values 0.998 | S. cerevisiae deletion strains, locus YLR371W, strain rom2, hits give low values 0.989 | S. cerevisiae deletion strains, locus YLR384C, strain iki3, hits give low values 0.993 | S. cerevisiae deletion strains, locus YLR418C, strain cdc73, hits give low values 0.968 | S. cerevisiae deletion strains, locus YML016C, strain PPZ1, hits give low values 1 | S. cerevisiae deletion strains, locus YML032C, strain rad52, hits give low values 0.969 | S. cerevisiae deletion strains, locus YML120C, strain ndi1, hits give low values 0.993 | S. cerevisiae deletion strains, locus YML124C, strain tub3, hits give low values 0.996 | S. cerevisiae deletion strains, locus YMR058W, strain fet3, hits give low values 1 | S. cerevisiae deletion strains, locus YMR078C, strain ctf18, hits give low values 0.986 | S. cerevisiae deletion strains, locus YMR125W, strain sto1, hits give low values 0.988 | S. cerevisiae deletion strains, locus YMR129W, hits give low values 1 | S. cerevisiae deletion strains, locus YMR205C, strain PFK2, hits give low values 0.997 | S. cerevisiae deletion strains, locus YMR223W, strain ubp8, hits give low values 1.04 | S. cerevisiae deletion strains, locus YMR231W, strain pep5, hits give low values 0.985 | S. cerevisiae deletion strains, locus YMR263W, strain SAP30, hits give low values 0.978 | S. cerevisiae deletion strains, locus YMR307W, strain GAS1, hits give low values 1.09 | S. cerevisiae deletion strains, locus YNL067W, strain RPL9B, hits give low values 0.969 | S. cerevisiae deletion strains, locus YNL071W, strain lat1, hits give low values 0.997 | S. cerevisiae deletion strains, locus YNL128W, strain TEP1, hits give low values 0.984 | S. cerevisiae deletion strains, locus YNL153C, strain GIM3, hits give low values 0.985 | S. cerevisiae deletion strains, locus YNL209W, strain ssb2, hits give low values 1.01 | S. cerevisiae deletion strains, locus YNL233W, strain BNI4, hits give low values 0.99 | S. cerevisiae deletion strains, locus YNL248C, strain rpa49, hits give low values 0.991 | S. cerevisiae deletion strains, locus YNL250W, strain rad50, hits give low values 1 | S. cerevisiae deletion strains, locus YNL271C, strain bni1, hits give low values 0.995 | S. cerevisiae deletion strains, locus YNL298W, strain CLA4, hits give low values 0.974 | S. cerevisiae deletion strains, locus YNL307C, strain MCK1, hits give low values 0.977 | S. cerevisiae deletion strains, locus YNL322C, strain KRE1 (second series), hits give low values 0.994 | S. cerevisiae deletion strains, locus YNL322C, strain KRE1, hits give low values 0.991 | S. cerevisiae deletion strains, locus YNR049C, strain mso1, hits give low values 0.997 | S. cerevisiae deletion strains, locus YNR052C, strain pop2, hits give low values 0.993 | S. cerevisiae deletion strains, locus YOL006C, strain TOP1, hits give low values 0.933 | S. cerevisiae deletion strains, locus YOL012C, strain htz1 1.69 | S. cerevisiae deletion strains, locus YOL147C, strain pex11, hits give low values 0.996 | S. cerevisiae deletion strains, locus YOR001W, strain rrp6, hits give low values 0.996 | S. cerevisiae deletion strains, locus YOR061W, strain CKA2, hits give low values 0.994 | S. cerevisiae deletion strains, locus YOR069W, strain VPS5, hits give low values 0.989 | S. cerevisiae deletion strains, locus YOR070C, strain gyp1, hits give low values 0.997 | S. cerevisiae deletion strains, locus YOR080W, strain dia2, hits give low values 1.01 | S. cerevisiae deletion strains, locus YOR083W, strain WHI5, hits give low values 1 | S. cerevisiae deletion strains, locus YOR106W, strain vam3, hits give low values 1 | S. cerevisiae deletion strains, locus YOR136W, strain idh2, hits give low values 0.996 | S. cerevisiae deletion strains, locus YOR144C, strain elg1, hits give low values 0.982 | S. cerevisiae deletion strains, locus YOR184W, strain ser1, hits give low values 0.965 | S. cerevisiae deletion strains, locus YOR265W, strain rbl2, hits give low values 0.998 | S. cerevisiae deletion strains, locus YOR270C, strain vph1, hits give low values 1.02 | S. cerevisiae deletion strains, locus YOR290C, strain snf2, hits give low values 0.984 | S. cerevisiae deletion strains, locus YOR316C, strain cot1, hits give low values 0.963 | S. cerevisiae deletion strains, locus YPL051W, strain arl3, hits give low values 0.993 | S. cerevisiae deletion strains, locus YPL055C, strain LGE1, hits give low values 0.976 | S. cerevisiae deletion strains, locus YPL078C, strain atp4, hits give low values 0.995 | S. cerevisiae deletion strains, locus YPL106C, strain sse1, hits give low values 0.99 | S. cerevisiae deletion strains, locus YPL240C, strain hsp82, hits give low values 0.999 | S. cerevisiae deletion strains, locus YPL241C, strain CIN2, hits give low values 0.998 | S. cerevisiae deletion strains, locus YPR119W, strain clb2, hits give low values 0.985 | S. cerevisiae deletion strains, locus YPR141C, strain kar3, hits give low values 0.986 | S. cerevisiae deletion strains, locus YPR163C, strain tif3, hits give low values 0.986 | S. cerevisiae deletion strains, locus YPR167C, strain met16, hits give low values 0.983 | S. cerevisiae deletion strains, strain wtn01, hits give low values 0.949 | S. cerevisiae strains, strain wild type, hits give low values 1
